The text below walks through data of PubChem BioAssay AID2283227 (EPA ToxCast).

For orientation: AC50 means the concentration giving half of the maximal activity seen.

Records with an inconclusive call do not appear. The source made the active and inactive calls. The calls were made as follows: active = hit-call score of the fitted dose curve at least 0.9, where 1 is the maximum; inconclusive = response in the unintended direction; inactive = score below 0.9.

The subject of the experiment is pig Methylenetetrahydrofolate Reductase (MTHFR), gene 397180. The experiment in a line: NVS_ENZ_pMTHFR: NovaScreen (NVS) Enzymatic Assay for pig Methylenetetrahydrofolate Reductase (MTHFR). As to the method: NVS_ENZ_pMTHFR is a biochemical, single-readout assay that uses extracted gene-proteins from Porcine kidney in a tissue-based cell-free assay. Measurements were taken 1 hour after chemical dosing in a 96-well plate.NVS_ENZ_pMTHFR is one of one assay component(s) measured or calculated from the NVS_ENZ_pMTHFR assay. It is designed to make measurements of enzyme activity, a form of enzyme reporter, as detected with scintillation counting signals by Lysate-based radiodetection technology.Data from the assay component NVS_ENZ_pMTHFR was analyzed into 1 assay endpoint. This assay endpoint, NVS_ENZ_pMTHFR, was analyzed in the positive analysis fitting direction relative to DMSO as the negative control and baseline of activity. Using a type of enzyme reporter, loss-of-signal activity can be used to understand changes in the enzymatic activity as they relate to the gene MTHFR. Furthermore, this assay endpoint can be referred to as a primary readout, because this […] where this one serves a enzymatic activity function. To generalize the intended target to other relatable targets, this assay endpoint is annotated to the oxidoreductase intended target family, where the subfamily is methylenetetrahydrofolate reductase.
Binding assays used specific radioligands (tritiated, iodinated) with non-radioactive competitive displacement ligands in agonist or antagonist protocols (as indicated) and various reference compounds and inhibitors to titrate specific binding to receptors and transporters. Most enzyme assays (CYPs, kinases, phosphatases, proteases, HDACs) used recombinant protein and specific substrates (fluorescence mostly, some colorimetric and radioactive) and inhibitors, followed by a biochemical separation of substrate and product. All assays for the biochemical HTS were initially run in duplicate at a single concentration (10 uM for CYP450 assays and 25 uM for all others). Assay-chemical combinations meeting a pre-defined threshold (e.g., 30% inhibition and other criteria defined below) were then run in singleton concentration-response format with maximum concentration of 20 uM for CYPs and 50 uM for all others. Each assay was run with positive and negative controls, and concurrent controls on every plate. The follow-up (secondary) screen tested active chemical-pairs in concentration series, as well as a few additional assays not tested in the primary screen, some selected negative inactives, and several cases re-run in the concentration series for confirmatory purposes.
In the case of `CCCCOCN(C(=O)CCl)c1c(CC)cccc1CC`, the compound was classed as inactive. On to `CCc1cccc(CC)c1N(COC)C(=O)CCl`, for which the compound was classed as inactive. With `COc1nc(C)nc(NC(=O)NS(=O)(=O)c2ccccc2Cl)n1`, the compound was classed as inactive.

As to `CC(=NC#N)N(C)Cc1ccc(Cl)nc1`, the outcome was inactive.

For the compound `COC(=O)c1c(C(F)F)nc(C(F)(F)F)c(C2=NCCS2)c1CC(C)C`, the half-maximal activity concentration (AC50) is 6.46 µM (active).

As for `CC(C)Oc1cc(-n2nc(C(C)(C)C)oc2=O)c(Cl)cc1Cl`, the compound was called inactive. With `CCCCOC(=O)c1ccccc1C(=O)O`, the outcome was inactive. On the same count and under the same terms, as for `CC(C)(C)C(=O)C(Oc1ccc(Cl)cc1)n1cncn1` (stereo unspecified), the entry is “inactive”; as for `COP(=O)(OC)OC=C(Cl)Cl`, “inactive”. In the case of `N#Cc1c[nH]cc1-c1cccc2c1OC(F)(F)O2`, the compound was called inactive. As for `CN(C)c1nc(=O)n(C2CCCCC2)c(=O)n1C`, the result was inactive.
